TGFb SMAD3 inh: qHTS for Inhibitors of TGF-b; HepG2 CAGA-GFP TGF-b/SMAD3 reporter, GFP fluorescence, 18 h; TGF-beta stimulated, 500 pg/mL final; Potency, µM (series often up to 46.1 µM), most hits filed as inhibitors; 410,000 compounds, 1.2% hits; also: nearly all actives have a fitted effect of over 65% in size
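HEPG2 CAGA-GFP, 1000 cells/well; 2 h settle, 37 C; cpd via pin tool; TGF-b 500 pg/mL final; 18 h, 37 C; GFP imaging ex488/em500-530; %Activity normalised to -TGF-b and +DMSO controls; CRC fit, curve class.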
HepG2 viability: qHTS for Inhibitors of TGF-b: Cytotox Counterscreen | AID 588856, 2011 | HepG2 CAGA-GFP viability, ATP luminescence, 18 h | 410,000 compounds, 0.76% hits | Potency, µM (titrated, usually from 46.1 µM), actives largely listed as cytotoxic
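CellTiter-Glo luminescence gave cytotoxicity after 18 hours at 37 degrees C. The cells were HepG2 CAGA-GFP in 1% FBS DMEM, stimulated with 500 pg/mL TGF-beta after compound addition. %Activity was normalised to no-cell wells (complete cell-killing) and DMSO (no toxicity), and curves were fitted and classified.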
ATXN2 expr inh: Primary qHTS for Inhibitors of ATXN expression. 360,000 compounds, 0.72% hits. Potency, µM (doses to about 57 µM), most hits filed as inhibitors. AID 1745845, 2022. HEK-293 ATXN2-luciferase reporter, luminescence, 24 h; also: nearly all actives have a fitted effect of over 55% in size
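ATXN2-luciferase reporter cells (luciferase flanked by upstream and downstream ATXN2 gene portions) were treated 24 h at 37 °C with compounds at up to 57 uM. SteadyGlo luminescence gave expression; GF-AFC fluorescence gave viability.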
RORgamma inh: qHTS for inhibitors of ROR gamma transcriptional activity | Drosophila S2 Gal4-RORgamma UAS-luciferase reporter, 20 h | 310,000 compounds, 5.4% hits | Nuclear receptor ROR-gamma (Mus musculus), P51450 | Potency, µM (highest dose often 53.6 µM), most hits filed as inhibitors | AID 2551, 2010; also: nearly all actives have a fitted effect of over 60% in size
Target sequence (P51450 whole entry, looked up, the tested form may be a part): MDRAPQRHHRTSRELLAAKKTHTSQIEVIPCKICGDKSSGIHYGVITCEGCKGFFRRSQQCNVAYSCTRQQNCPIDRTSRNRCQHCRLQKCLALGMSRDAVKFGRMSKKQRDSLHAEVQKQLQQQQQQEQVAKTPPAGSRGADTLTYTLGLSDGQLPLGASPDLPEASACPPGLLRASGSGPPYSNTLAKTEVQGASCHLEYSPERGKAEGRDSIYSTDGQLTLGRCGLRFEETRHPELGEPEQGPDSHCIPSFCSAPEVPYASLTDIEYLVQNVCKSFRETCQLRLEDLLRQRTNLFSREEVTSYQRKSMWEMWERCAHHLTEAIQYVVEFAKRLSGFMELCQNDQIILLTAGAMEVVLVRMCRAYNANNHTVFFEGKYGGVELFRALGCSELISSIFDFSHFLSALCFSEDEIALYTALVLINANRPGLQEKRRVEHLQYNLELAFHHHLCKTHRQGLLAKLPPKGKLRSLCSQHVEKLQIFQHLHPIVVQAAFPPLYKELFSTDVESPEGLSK
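In this cell-based reporter format, copper sulfate (700 uM final) drives Gal4–ROR gamma fusion expression from a metallothionein promoter in Drosophila Schneider cells; compounds preincubated 1 hr, reporter read after 20 hr at ambient temperature.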
ATXN viability: Viability Counterscreen for Primary qHTS for Inhibitors of ATXN expression | S2 cells (HEK-293 line with an ATXN2-luciferase reporter) viability, CellTiter-Fluor protease fluorescence, 24 h | Potency, µM (titrated, usually from 56.7 µM), most hits filed as cytotoxic | 400,000 compounds, 0.49% hits; also: nearly all actives have a fitted effect of over 40% in size
Gal4-VP16 FLuc: VP16 counterscreen qHTS for inhibitors of ROR gamma transcriptional activity; 310,000 compounds, 3.5% hits; Drosophila S2 Gal4-VP16 UAS-luciferase, luminescence, 20 h; Potency, µM (series often up to 53.6 µM), usual class: inhibitors;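 also: Gal4-VP16 expression switched on by copper sulfate through the metallothionein promoter; nearly all actives have a fitted effect of over 50% in size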
Large screens that a line does not name were inactive. This is a sample that favours compounds with a hit; in the whole collection about 6.1% have one here. Calls follow the shape of the dose curve; as a rule, active = well fitted curve in the direction sought with a large enough effect; inconclusive = small, poorly fitted or top-dose-only effect, or another doubt; inactive = no such curve, though single readings can be large; an effect the other way counts as inactive or inconclusive.

COc1cc(NC(C)=O)c2ncccc2c1[N+](=O)[O-]	RORgamma inh 4µM, Gal4-VP16 FLuc inconclusive
O=C(N/N=C1\C(=O)c2cccc3cccc1c23)c1ccc(O)cc1	RORgamma inh 0.0708µM, ATXN viability inconclusive, Gal4-VP16 FLuc 0.316µM
COc1ccc2c(c1)CC(C(=O)NCCN1CCN(c3cccc(Cl)c3)CC1)CO2 (configuration not stated)	ATXN viability inconclusive (no result: RORgamma inh, Gal4-VP16 FLuc)
Cn1cccc1CC(=O)NNC(=S)Nc1ccccc1Cl	none
O=C(O)CCCNC(=O)OCc1ccccc1	RORgamma inh inconclusive, Gal4-VP16 FLuc 6.3µM
Cc1ccc(Cn2c(C(=O)O)c(CNCc3ccccc3Cl)c3ccc(C)cc32)cc1	TGFb SMAD3 inh inconclusive, ATXN viability inconclusive (no result: RORgamma inh, Gal4-VP16 FLuc)
CCOc1ccc(-c2c(C)nn3c(C)c(C(=O)NC(C)c4ccccc4)cnc23)cc1OCC (configuration not stated)	none (no result: RORgamma inh, Gal4-VP16 FLuc)
CCOC(=O)c1cnc2ccc(Cl)cc2c1Nc1ccc(OCC)cc1	none (no result: RORgamma inh, Gal4-VP16 FLuc)
O=S(=O)(NCc1ccc(F)cc1)c1ccc(N2CCCCS2(=O)=O)cc1	none (no result: RORgamma inh, Gal4-VP16 FLuc)
Cc1ccccc1CSCCNC(=O)c1ccccc1	none
Cc1ccc(C)c(Nc2nc3c(S(=O)(=O)c4ccc(Br)cc4)nnn3c3ccsc23)c1	TGFb SMAD3 inh inconclusive (no result: ATXN2 expr inh, RORgamma inh, ATXN viability, Gal4-VP16 FLuc)
Cn1c(COc2ccccc2Br)nc2ccccc21	TGFb SMAD3 inh inconclusive, RORgamma inh 13µM, ATXN viability inconclusive, Gal4-VP16 FLuc inconclusive (no result: ATXN2 expr inh)
C/C(=N/NC(=O)C1COc2ccccc2O1)c1ccc(Br)s1 (configuration not stated)	RORgamma inh inconclusive
O=C(/C=C/c1ccc(C(F)(F)F)cc1)OC(C(=O)NC1CC1)c1ccccc1 (configuration not stated)	none (no result: ATXN2 expr inh, RORgamma inh, ATXN viability, Gal4-VP16 FLuc)
CCOc1cc(/C=N/Nc2nc(C)cc(=O)[nH]2)ccc1O	none
Cc1cc([C@@H](C)Nc2ccccc2C(=O)O)c2nc(N3CCOCC3)cc(=O)n2c1	none (no result: TGFb SMAD3 inh, HepG2 viability, RORgamma inh, ATXN viability, Gal4-VP16 FLuc)
Cc1cccc(C)c1NC(=S)NC(=O)c1ccccc1F	TGFb SMAD3 inh inconclusive, RORgamma inh 4.5µM, ATXN viability inconclusive, Gal4-VP16 FLuc 6.3µM
COc1ccccc1C(=O)NC(=S)Nc1ccc(N2CCCC2)cc1	RORgamma inh inconclusive
CSc1ncccc1C(=O)Nc1nccs1	RORgamma inh 10µM
COc1ccc(Nc2nc(S(=O)(=O)c3ccc(C)cc3)c(Cl)s2)cc1	TGFb SMAD3 inh 11µM, ATXN2 expr inh inconclusive, RORgamma inh inconclusive, Gal4-VP16 FLuc inconclusive
O=C1CC(c2c(Cl)cccc2Cl)c2c(ccc3ccccc23)N1 (configuration not stated)	TGFb SMAD3 inh inconclusive, ATXN viability inconclusive (no result: RORgamma inh, Gal4-VP16 FLuc)
CCOC(=O)C(NC(=O)c1cccc(Cl)c1)(OCc1ccc(F)cc1)C(F)(F)F (configuration not stated)	RORgamma inh inconclusive, Gal4-VP16 FLuc 20µM
COc1cc(C(=O)Cc2nc3ccccc3n2C)cc(OC)c1OC	RORgamma inh 6.3µM, Gal4-VP16 FLuc 13µM
O=C(CSc1nnc(-c2ccncc2)o1)Nc1nncs1	RORgamma inh inconclusive
CC(C)(C)[N+]([O-])=Cc1ccc(S(=O)(=O)O)cc1S(=O)(=O)O	none (no result: TGFb SMAD3 inh, HepG2 viability, RORgamma inh, ATXN viability, Gal4-VP16 FLuc)
COC(=O)N/N=C/c1cc(Br)ccc1O	RORgamma inh 7.1µM, Gal4-VP16 FLuc inconclusive
Fc1ccc(NC(=S)Nc2cc(-c3ccccc3)[nH]n2)cc1Cl	RORgamma inh 0.79µM, ATXN viability inconclusive, Gal4-VP16 FLuc 1.6µM
COc1ccccc1/C=N/Nc1nncc2ccccc12	RORgamma inh 2µM, Gal4-VP16 FLuc 3.98µM
COc1ccc(-c2nn(-c3ccccc3)cc2/C=N/NC(=O)c2cccc(S(=O)(=O)Nc3ccccc3Cl)c2)cc1	RORgamma inh 1.78µM, Gal4-VP16 FLuc 1.78µM

Source: PubChem BioAssay (National Center for Advancing Translational Sciences (NCATS))
